# Rows were chosen to be rich in hits. Some 2.1% of all compounds tested hit in one or more screens of this group.
# FUS yeast rescue: FUS proteinopathy suppression in yeast. S. cerevisiae FUS-expressing, growth rescue, OD600, 24 h. Potency, µM (doses to about 76.6 µM), actives largely listed as activators. 390,000 compounds, 0.24% hits;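 further: plate controls were DMSO vehicle for no effect and reference control for full effect; nearly all actives have a fitted effect of over 55% in size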
#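 Yeast expressing FUS under galactose induction, OD 0.005 in 2% galactose medium; compounds in a dilution series, 24 h at 30C. Growth rescue by absorbance at 600 nm; CP55940 positive control, DMSO negative.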
# TDP43 rescue: TDP-43 toxicity inhibition in yeast; TDP-43 expressing yeast growth rescue, BacTiter-Glo, 24 h; Potency, µM (highest dose often 46.1 µM), for inactives: at the highest dose growth rescue (activation), usual class: activators; 410,000 compounds, 1.8% hits; AID 652104; further: % of control where 0% means no effect; nearly all actives have a fitted effect of over 50% in size
#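 Luminescence from BacTiter-Glo reports growth of TDP-43-expressing yeast after 24 hr at 30 deg C with compound. Cells were raffinose-pregrown to mid-log, then seeded in galactose medium at OD600=0.02.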
# Abeta yeast res: restores growth of yeast expressing A-beta42 peptide | yeast expressing A-beta42, growth rescue, OD600, 48 h; response scale: 0% DMSO, 100% iron-clioquinol control | Potency, µM (series often up to 46.1 µM), actives largely listed as activators | 410,000 compounds, 0.063% hits; further: nearly all actives have a fitted effect of over 55% in size
#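 Yeast growth medium received pinned compounds, then yeast cells expressing toxic A-beta were added; plates incubated at 30 C for 48 hr. Growth read as absorbance at 600 nm, normalized to DMSO and equimolar FeCl3 plus clioquinol controls.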
# aSyn yeast inh: alpha-synuclein toxicity inhibition in yeast. Yeast expressing alpha-synuclein, growth rescue, BacTiter-Glo, 24 h. AID 652106. 370,000 compounds, 0.14% hits. Potency, µM (series often up to 46.1 µM), for inactives: at the highest dose growth rescue (activation), usual class: activators; further: % of control where 0% means no effect; nearly all actives have a fitted effect of over 65% in size
#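 Screening used galactose-induced yeast with toxic alpha-synuclein levels, exposed to compound for 24 hr at 30 deg C. Cell growth, read with BacTiter-Glo luminescence, gave the measured signal.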
# Starred values were filed as active, the others as inactive; i = inactive; ? = inconclusive; nt = not tested or not shown. The call rests on the fitted dose curve; in most records, active means well fitted curve in the direction sought with a large enough effect; inconclusive means small, poorly fitted or top-dose-only effect, or another doubt; inactive means no such curve, though single readings can be large; an effect the other way counts as inactive or inconclusive. Potency means the concentration at half of the fitted maximal effect.
SMILES,FUS yeast rescue,TDP43 rescue,Abeta yeast res,aSyn yeast inh
O=C(Nc1ccc(S(=O)(=O)N2CCOCC2)cc1)C1CCN(S(=O)(=O)c2ccc(F)cc2)CC1,?,14.1µM*,i,-4.1%
Cc1ccc(C)c2c1[nH]c1ccccc12,i,14.1µM*,i,4.5%
Cc1cccc(C)c1NC(=O)C(C1CC1)n1c(=O)c(-c2cc3ccccc3[nH]2)nc2ccccc21 (configuration not stated),5.62µM*,?,i,?
Cc1ccc(SCC(=O)NC(=O)c2ccccc2Br)c(C)c1,nt,12.6µM*,i,15.1%
O=C1CC(c2ccccc2)=NO1,i,10µM*,i,15.8µM*
COc1cccc(Cn2c(=O)n(CC3CCC(C(=O)N4CCCCC4)CC3)c(=O)c3sccc32)c1 (configuration not stated),20µM*,?,i,nt
O=C1CC(N2CCN(c3ccccc3Cl)CC2)C(=O)N1c1cccc(F)c1 (configuration not stated),i,12.6µM*,i,0.5%
CCc1nnc(NC(=O)c2ccc(S(=O)(=O)N(CC)Cc3ccccc3)cc2)o1,i,22.4µM*,?,12.6µM*
CSCCC1C(=O)OC2(C)CC(C)(C)NC(=S)N12 (configuration not stated),i,1.9%,?,0.0%
O=C1/C(=C/c2ccccc2Cl)SC(=S)N1CCCC(=O)N(CCO)c1ccccc1,i,27.3%,i,17.8µM*
CCOC(=O)Cc1csc(NC(=O)COc2c(C)cccc2C)n1,i,21.9%,i,10.8%
Oc1ccc(/C=N/Nc2nccnc2Cl)c(O)c1,nt,13.7%,i,11.2µM*
CCOc1ccc(NC(=O)Cn2c(=O)n(CC(=O)NCCc3ccccc3)c(=O)c3sccc32)cc1,i,6.1%,i,nt
N/C(=N\OC(=O)c1ccc([N+](=O)[O-])cc1)c1cccnc1,i,7.5%,i,-6.2%
CCCCc1nc(NCCNC(=O)c2ccccc2)c(C#N)c2c1CSC(C)(C)C2,i,22.4µM*,i,-7.3%
COc1ccc(NC(=O)CCn2nc(-c3ccccc3OC)c3c(C)cc(C)nc32)cc1,i,14.1µM*,i,nt
O=C(CCOc1ccccc1)N(Cc1cccnc1)c1nc2c(F)cccc2s1,i,4.5%,i,nt
COc1ccc(C(=O)Nc2cc(OC)cc(OC)c2)cc1,i,29.3%,i,-7.5%
CC1CCCN(c2nc3c(c(=O)n(C)c(=O)n3C)n2Cc2ccccc2)C1 (configuration not stated),i,17.8µM*,i,18.6%
O=C(CCc1nc2ccccc2c(=O)[nH]1)Nc1cc(Cl)ccc1N1CCCCC1,i,24.1%,i,9.4%
O=C(NC1CC2CCCC(C1)N2S(=O)(=O)c1ccccc1)c1ccco1 (configuration not stated),i,0.0%,i,3.0%
CCCOc1ccc(C(=O)NNC(=S)NC(C)=O)cc1,i,11.2µM*,?,3.98µM*
OC(C#CCN1CCCC1)(c1ccccc1)c1cccc(F)c1 (configuration not stated),nt,27.6%,i,-6.6%
Nc1nonc1-n1nnc(C(=O)N/N=C/c2cc(Br)ccc2O)c1CNc1ccccc1,i,1.1%,i,-3.9%
COc1ccc(CCC(=O)Nc2nnc(C(C)(C)C)s2)cc1,i,0.0%,i,-0.3%
SMILES,FUS yeast rescue,TDP43 rescue,Abeta yeast res,aSyn yeast inh
COc1ccc(NC(=O)CCCCC#Cc2ccccc2)cc1,i,18.4%,i,-16.2%
O=C(c1ccc(-c2ccc([N+](=O)[O-])cc2)o1)N1CCCCCCC1,?,-90.2%,i,-80.3%
Cc1cccc(NC(=O)Cc2ccc(-c3ccccc3)cc2)n1,i,11.2µM*,i,-6.5%
Cn1c(=O)[nH]c(=O)c2c1nc(Br)n2CC(O)COc1ccc(Cl)cc1 (configuration not stated),i,-11.5%,i,-12.5%
O=C(OCC(=O)c1cccc2ccccc12)c1ccc(CO)cc1,i,14.1µM*,i,16.5%
COc1cccc(CN2CCN(C(=O)c3oc4c(F)cccc4c3C)CC2=O)c1,i,20µM*,i,1.5%
Cc1cc(C)nc(SC2=CS(=O)(=O)c3ccccc32)n1,i,26.1%,i,3.4%
CCOC(=O)c1c(NC(=O)Cc2ccccc2)sc2c1CCN(C)C2,i,0.9%,i,-3.6%
CCCOc1cc(N(CC)CC)ccc1/C=C(/C#N)c1nc2ccc(C)cc2[nH]1,nt,?,i,-29.9%
CCC1(c2ccccc2)NC(=O)N(C)C1=O (configuration not stated),i,13.9%,i,-3.0%
COc1ccccc1N1CCN(C(=O)COc2cccc3ccccc23)CC1,?,35.5µM*,i,?
Cn1c(=O)c2nnn(/N=C(\c3ccccc3)C3CC3)c2n(C)c1=O,i,11.1%,i,10.8%
O=C1c2nccnc2C(=O)N1Cc1ccccc1,nt,-10.1%,i,12.6µM*
C(=N\Nc1nc(N2CCCCCC2)nc(N2CCCCCC2)n1)/c1ccccc1,i,22.4µM*,i,-14.1%
CCN(CC)CC(C)(C)C(=O)/C=C/c1ccc(/C=C/C(=O)C(C)(C)CN(CC)CC)cc1,nt,14.4%,i,2.8%
O=C(NCC1CCCO1)c1cccc2c1C(=O)c1ccc(N3CCC(Cc4ccccc4)CC3)cc1S2(=O)=O (configuration not stated),10µM*,-2.5%,i,2.5%
Cc1nc(C)c(-c2csc(Nc3ccccn3)n2)s1,i,35.5µM*,?,-20.6%
C=C1C(=O)[C@]23C[C@H]1CC[C@H]2[C@]1(C)[C@@H](OC(C)=O)CC[C@@](C)(C(=O)OC)[C@H]1C[C@@H]3OC(C)=O,i,17.8µM*,i,17.4%
COCCN=c1scc(-c2ccco2)n1/N=C/c1ccc(O)c(O)c1O,i,?,i,2.7%
Cc1ccc(NC(=O)NCCCN2CCCC2=O)c(C)c1,i,-12.3%,i,0.7%
Cc1ccc(S(=O)(=O)N2CCSC2)cc1C,0.891µM*,-11.1%,i,1.3%
COc1ccc(-c2cc(C(=O)N3CCCc4ccccc43)no2)cc1,nt,10µM*,i,1.2%
O=C(COC(=O)c1cc([N+](=O)[O-])ccc1N1CCOCC1)c1ccccc1Cl,i,?,i,10.4%

# Screening results as filed in PubChem.
